Data as given in PubChem BioAssay AID853 (Columbia University Molecular Screening Center, 2007).
The whole screen tested about 47,000 compounds, of which about 200 (0.43%) were called active. Roughly 1% stayed inconclusive and do not appear here.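 The calls were made as follows: active = inhibition of aggregate fluorescence above about 70%, also judged a hit by eye on the cell image (limit read from the data, passing the limit was not always enough); inconclusive = no rule stated for this call; inactive = not judged a hit on image review.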 The full list was thinned out, with actives kept by preference.

test: clearance of mutant huntingtin inclusions, primary screen, imaging, HeLa Exon1htt(103Q)mCFP, confocal imaging (AID 853); details: aggregate imaging, at 1.5 µM; fraction fluorescence in grains: measured here: aggregate grain fluorescence fraction, stronger effect = lower value; inhibition: stronger effect = higher value, zero = plate's median compound well;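 also: cells exposed to compound for three days before fixation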

Structure (SMILES) | fraction fluorescence in grains | inhibition
CCC(c1nnnn1Cc1ccco1)N(CCc1ccccc1)Cc1cc2ccc(OC)cc2[nH]c1=O (centres undefined) | 19.4 | 46.6% (inactive)
CC(=O)NC(C)c1nc2ccccc2n1Cc1ccccc1F (centres undefined) | 3.88 | 76.4% (active)
CCCCCCNC(=O)CSc1nccn1Cc1ccccc1 | 18.3 | 7.5% (inactive)
c1ccc(CSc2nnc(-c3ccco3)n2Cc2ccccc2)cc1 | 21.2 | -3.2% (inactive)
COc1ccccc1-c1nnc(SCC(=O)Nc2cc(C)on2)o1 | 16.4 | 15.8% (inactive)
COc1ccc(NC(=O)COC(=O)Cn2c(C)nc3ccccc32)cc1OC | 48.2 | -28% (inactive)
CNc1nc(SC)nc(N(C#N)CC(=O)OC)n1 | 30.5 | -71% (inactive)
COC(=O)C(C)Oc1ccc2c(-c3cccc([N+](=O)[O-])c3)cc(=O)oc2c1 (centres undefined) | 35.3 | 9.1% (inactive)
CCOc1ccc2c(c1)C(c1ccc(C)cc1)=NNC(c1ccc(C)cc1)=N2 | 11 | 38.1% (inactive)
CCN(CC)S(=O)(=O)c1ccc2c3c(cccc13)C(=O)S2 | 38.9 | -8.8% (inactive)
Cc1cc(-c2ccccc2)nc(N2CCC(C(=O)NC34CC5CC(CC(C5)C3)C4)CC2)n1 | 31 | 21.6% (inactive)
CC(=O)Nc1ccc(OCC(O)CN2CCN(c3ccccc3Cl)CC2)cc1 (centres undefined) | 27.5 | -41.1% (inactive)
Cc1sc2nc(SCC(N)=O)n(C)c(=O)c2c1C | 18.7 | -1.9% (inactive)
Cc1ccc(C(=O)N/C(=C/C=C/c2ccccc2)C(=O)NCc2ccco2)cc1 | 45.3 | -47.5% (inactive)
C=CCn1c(-c2ccc3[nH]c(C)c(C)c3c2)n[nH]c1=S | 89.3 | -112% (inactive)
CCOc1ccc(N(CC(=O)NC2CCCCCC2)S(=O)(=O)c2c(C)[nH]c(=O)[nH]c2=O)cc1 | 41.2 | -15.2% (inactive)
Cc1cc(Oc2ccccc2)nc(N2CCOCC2)n1 | 29.1 | 5.3% (inactive)
O=S(=O)(/C=C/c1ccccc1)NCCc1ccccn1 | 31.8 | 7.7% (inactive)
CCn1c(CNC(=O)c2ccccc2)nnc1SCC(=O)N1CCN(c2ccccc2)CC1 | 10.5 | 45.3% (inactive)
Cc1noc(COc2ccccc2OCc2onc(C)c2Cl)c1Cl | 24.8 | -49.4% (inactive)
Cc1cccc(C)c1-n1c(C)cc(/C=C2\C(=O)NN(c3ccccc3)C2=O)c1C | 26.9 | 30.9% (inactive)
Cc1cc(C)n(-c2c(F)c(F)c(COC(=O)c3ccccc3)c(F)c2F)n1 | 25.1 | -56.6% (inactive)

Structure (SMILES) | fraction fluorescence in grains | inhibition
O=c1[nH]c(=O)n(Cc2ccco2)c2c1C(C(F)(F)F)(C(F)(F)F)N=C(c1ccco1)N2 | 27 | 36.4% (inactive)
O=C(NCCCNCc1ccccc1)c1ccc(/C=N/O)nc1 | 39.1 | 3.6% (inactive)
Cc1cccc2c(=O)n3c(nc12)CCCCC3 | 18.2 | 11% (inactive)
COc1ccc(CNC(=O)CCn2cccc2)cc1 | 29.6 | -25.4% (inactive)
CCN1C(=O)/C(=C2/Sc3ccc(OC)cc3N2C)SC1=Nc1ccc(C)cc1 | 17.9 | -1.7% (inactive)
c1ccc(Nc2n[nH]nc2-c2ccccc2)cc1 | 19.1 | -9.8% (inactive)
CC1=C(C(N)=O)C(c2sccc2C)n2nnnc2N1 (centres undefined) | 60.2 | -59.3% (inactive)
CN(C)/C=C(\C#N)C(=O)c1cccnc1Oc1cccc(F)c1 | 38.8 | -0.9% (inactive)
COc1ccc(Cl)cc1C(=O)NCC#N | 28.6 | 27.9% (inactive)
O=C(c1ccc(F)cc1)c1c[nH]c(C(=O)NCc2cccnc2)c1 | 38.1 | 1% (inactive)
O=C(Nc1ncc2c(n1)-c1ccccc1OC2)c1ccc(Cl)cc1 | 34.8 | 7.6% (inactive)
CCC(=O)c1ccc(OCC(O)CN2CCN(c3cccc(C(F)(F)F)c3)CC2)cc1 (centres undefined) | 27.8 | -52.7% (inactive)
CCOc1nc(NCCN2CCOCC2)nc(Nc2ccc(C)cc2)n1 | 42.7 | -6.3% (inactive)
CC(=O)Nc1ccccc1C(=O)C(=O)Nc1ccc(F)cc1 | 57.6 | -48.2% (inactive)
COc1ccc(C2CC(=O)C=C(NCC3CCCO3)C2)cc1 (centres undefined) | 23.6 | 30.2% (inactive)
COc1ccc(CCN2CNc3c(c(=O)n(C)c(=O)n3C)C2)cc1OC | 63.1 | -203% (inactive)
CSc1ccc(-c2c(C#N)c(N)nc3c2c(C)nn3-c2ccccc2)cc1 | 47.5 | -12.6% (inactive)
O=C(Oc1ccc([N+](=O)[O-])cc1)c1ccc2ccccc2n1 | 23.8 | 33% (inactive)
Cn1c(CO)cnc1SCc1ccccc1 | 10.9 | 71.7% (active)
O=C(NCCSCc1ccccc1)c1ccc(Cl)c(S(=O)(=O)N2CCOCC2)c1 | 25.6 | -28.1% (inactive)
Cn1cnc2c1c(=O)n(Cc1c(Cl)cccc1Cl)c(=O)n2C | 24.1 | -22.3% (inactive)
COc1ccc(N(CC(=O)NC2CCCCC2)C(=O)CNC(=O)c2ccco2)c(OC)c1 | 22.1 | -26.1% (inactive)

Structure (SMILES) | fraction fluorescence in grains | inhibition
CCOC(=O)c1cnc(SCC(=O)Nc2ccccc2C(=O)OC)nc1N | 20.5 | -16.8% (inactive)
Cn1ccs/c1=N\S(=O)(=O)c1ccc(C(C)(C)C)cc1 | 37.7 | 0.2% (inactive)
O=C(NC1CCc2ccccc21)C12CN(Cc3ccccc3)CC1C(c1cccc([N+](=O)[O-])c1)=NO2 (centres undefined) | 39 | -1.5% (inactive)
Cc1ccc(C2C(C#N)C(C#N)N3CCCN23)cc1 (centres undefined) | 23.7 | 40.7% (inactive)
O=C(NCCCCc1ccccc1)C1CC(c2ccc([N+](=O)[O-])cc2)=NO1 (centres undefined) | 23.6 | 39.3% (inactive)
CCOc1ccc(N=Cc2c(O)n(-c3cccc(C)n3)c(=O)c3ccccc23)cc1 | 45.9 | -5.8% (inactive)
c1ccc(-c2noc(-c3cccs3)n2)nc1 | 20.2 | -19.7% (inactive)
Cc1ccc(S(=O)(=O)N2CC(=O)Nc3ccccc32)cc1C | 33.9 | 11.1% (inactive)
CCCC(=O)Nc1nc2ccc(NC(=O)c3cccnc3)cc2s1 | 48.5 | -19% (inactive)
CCCCOC(=O)Cn1c(=O)n(CC(=O)OCCCC)c2cc(C)ccc21 | 19 | -6.9% (inactive)
CC1(C)CC(=O)C(C=NCCN2CCN(C(=S)Nc3cccc(Cl)c3)CC2)=C(O)C1 | 25.7 | 12.3% (inactive)
C=CCn1c(C(C)NC(=O)CC)nc2ccccc21 (centres undefined) | 34.1 | -61.6% (inactive)
CC(C)c1nc(N2CCOCC2)c(C#N)c2c1COC(C)(C)C2 | 31.9 | 13.4% (inactive)
Cc1ccccc1CS(=O)(=O)CC1(O)CCN(C(=O)c2cccc(C(F)(F)F)c2)CC1 | 32.9 | 14.5% (inactive)
O=C(CSCc1ccc(Cl)cc1)N1CCCCC1 | 25.4 | -26.2% (inactive)
CCC(C)(C)n1nnnc1CN1CCN(c2nc3ccc(C)cc3cc2C#N)CC1 | 29 | 23.1% (inactive)
COc1ccc(NC(=O)CCN2CCCC2)c(OC)c1 | 11.3 | 35.7% (inactive)
O=C1/C(=C\Nc2ccccc2)CCN1c1ncccn1 | 25.9 | 18.4% (inactive)
COc1ccc(C(=O)NC(=S)Nc2ccccc2N2CCN(S(C)(=O)=O)CC2)cc1OC | 62.3 | -41.7% (inactive)
O=C(c1ccccn1)c1ncc(C(F)(F)F)cc1Cl | 11.8 | 69.6% (inactive)
N=c1c2c(-c3ccccc3)c(-c3ccccc3)oc2ncn1Cc1ccco1 | 39.1 | -27.2% (inactive)
Cc1nc2nc(C)c(CCC(=O)N3CCN(c4ccccc4)CC3)c(C)n2n1 | 38.5 | -21.5% (inactive)

Structure (SMILES) | fraction fluorescence in grains | inhibition
Cc1ccc(NC(=O)CSCC(=O)N2CCOCC2)cc1 | 29.1 | -41.8% (inactive)
CCC(c1nnnn1Cc1ccco1)N(CCc1ccccc1)Cc1cc2cccc(C)c2[nH]c1=O (centres undefined) | 4.66 | 75.8% (active)
CCSC(C)CC1C/C(=N/O)c2c(C)noc2C1 (centres undefined) | 43.5 | -15.9% (inactive)
CC(C)c1ccc(NC(=O)CCN2C(=O)c3ccc([N+](=O)[O-])cc3C2=O)cc1 | 13.6 | 55% (inactive)
CCN(CC)CCNc1ccc(Cl)cc1[N+](=O)[O-] | 50.4 | -31% (inactive)
Cn1c(NC(=O)c2ccc3c(c2)OCO3)cc(=O)n(C)c1=O | 24.1 | 28.1% (inactive)
C/C(=C\C(=O)c1ccc(Br)cc1)N1CCCCC1 | 28.4 | 28.3% (inactive)
Cc1cccc(N(C(=O)Cc2cccs2)C(C(=O)NC2CCCC2)c2ccsc2)c1 (centres undefined) | 20.3 | 34% (inactive)
COc1ccc(C(C#N)Nc2ccccc2C)cc1 (centres undefined) | 18 | 57.1% (inactive)
CCOc1ccc(NC(=O)CCC(=O)n2nc(C)cc2C)cc1 | 4 | 79.1% (active)
CCOC(=O)c1c(NC(=O)CSc2nnc(CNc3ccc(C)cc3C)o2)sc(C)c1C | 20 | 0.1% (inactive)
Cn1c(SCC(=O)N2CCOCC2)nnc1-c1ccc(NC(=O)c2ccccc2F)cc1 | 22.6 | -25.1% (inactive)
CCCc1cc(=O)[nH]c(SCC(=O)OCc2ccccc2)n1 | 59.2 | -54.1% (inactive)
CCC(=O)c1ccc(OCC(O)CN2CC(C)OC(C)C2)cc1 (centres undefined) | 7.49 | 75% (active)
CCOC(=O)c1cnc(SC)nc1Sc1ccc(Cl)cc1Cl | 27.6 | -31% (inactive)
Cc1c(CN2CCC(C)CC2)c(=O)n(-c2ccccc2)n1C | 56.1 | -32.3% (inactive)
O=C(CSc1nnc(-c2cccs2)n1-c1ccccc1)NCc1ccco1 | 19.3 | -12.1% (inactive)
O=C(Oc1cccnc1)c1cc2ccccc2oc1=O | 21 | -5.6% (inactive)
O=C(O)c1ccc(F)c(S(=O)(=O)Nc2ccccc2)c1 | 49.7 | -13.1% (inactive)
CCOC(=O)Cc1csc(NC(=O)CSc2nnc(-c3cccnc3)n2Cc2ccco2)n1 | 20.9 | -18.9% (inactive)
COc1cccc(OC)c1C(=O)Nc1ccc(N2CCCCC2)cc1 | 19.3 | 18.4% (inactive)
